A selection: hits, their analogues and other compounds. The true share with any hit is near 5.3%.
Tau FP inhib: qHTS for Inhibitors of Tau Fibril Formation, Fluorescence Polarization; K18 P301L tau heparin fibrillization, Alexa594 FP, 6 h; Potency, µM (titrated, usually from 57.7 µM), hits mostly inhibitors; 280,000 tested, 0.39% active; further: nearly all actives have a fitted effect of over 55% in size
Target sequence (P10636 561-689 P618L limits assumed): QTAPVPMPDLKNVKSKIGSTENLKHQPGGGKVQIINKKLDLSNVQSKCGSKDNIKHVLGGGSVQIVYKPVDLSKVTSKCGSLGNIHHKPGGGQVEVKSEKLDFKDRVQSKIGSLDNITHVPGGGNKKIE
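Compound effects on tau fibrillization are measured by Alexa 594 fluorescence polarization (ex 555, em 632 nm). K18 P301L tau is used at 15 uM with 0.24 uM labeled tracer, and 20 uM heparin induces aggregation over 6 hr at 37 C.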
FBPA coupling cs: qHTS Assay for Inhibitors of Fructose-1,6-bisphosphate Aldolase from Giardia Lamblia: Coupling assay counterscreen. coupling enzyme system counterscreen, AmpLite Red fluorescence. 290,000 tested, 0.67% active. activity change, negative = inhibition, % at 58.2 µM, hits read low; in the data active means activity change below about -30%
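Compounds tested against the coupling enzymes alone at 57.5 uM final; readout was AmpLite Red fluorescence (525/598 nm) after 20 min at RT.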
Sfp PPTase inh: qHTS Assay for Inhibitors of Bacillus subtilis Sfp phosphopantetheinyl transferase (PPTase). 310,000 tested, 3.5% active. Biochemical Sfp PPTase activity, qHTS. 4'-phosphopantetheinyl transferase ffp (Bacillus subtilis), Q9F4F7. Potency, µM, actives largely listed as inhibitors;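 further: the enzyme is Sfp with the accession as filed and its product quenches rhodamine fluorescence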
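Fluorescence-quenching assay: 15 nM Sfp-PPTase preincubated 15 min at room temperature with compound, then 5 uM rhodamine-CoA and 12.5 uM BHQ-2-labelled YbbR peptide added. Fluorescence (ex 525/em 598 nm) read at start and after 30 min; difference gives rate.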
KDM4E inh: qHTS Assay for Inhibitors of Human Jumonji Domain Containing 2E (JMJD2E). Lysine-specific demethylase 4E (Homo sapiens), B2RXH2. JMJD2E catalytic domain, FDH-coupled NADH fluorescence (FDH is formaldehyde dehydrogenase). Potency, µM (doses to about 57.1 µM), usual class: inhibitors. 230,000 tested, 1.6% active; active means well fitted inhibition curve with a large enough effect, not every such curve was filed as active; inconclusive means small, poorly fitted or top-dose-only effect, or another doubt; inactive means no such curve, though single readings can be large or run the other way; further: nearly all actives have a fitted effect of over 50% in size
Target sequence (B2RXH2 1-337 limits assumed): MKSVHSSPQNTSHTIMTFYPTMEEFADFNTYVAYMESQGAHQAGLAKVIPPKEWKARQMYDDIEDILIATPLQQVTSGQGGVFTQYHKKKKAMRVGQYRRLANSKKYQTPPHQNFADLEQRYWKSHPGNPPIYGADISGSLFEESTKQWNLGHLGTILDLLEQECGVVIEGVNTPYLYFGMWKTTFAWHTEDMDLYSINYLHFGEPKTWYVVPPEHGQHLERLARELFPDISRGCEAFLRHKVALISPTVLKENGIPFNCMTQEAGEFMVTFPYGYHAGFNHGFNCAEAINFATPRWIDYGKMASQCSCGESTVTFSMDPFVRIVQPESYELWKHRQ
Tau fibril ThT: qHTS for Inhibitors of Tau Fibril Formation, Thioflavin T Binding; 270,000 tested, 2.1% active; Potency, µM (highest dose often 57.4 µM), hits mostly inhibitors; recombinant tau K18 P301L, heparin-induced fibrillization, ThT fluorescence; Microtubule-associated protein tau (Homo sapiens), P10636; AID 1460, 2008; further: nearly all actives have a fitted effect of over 55% in size
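Fibril formation assay: tau K18 P301L at 15 uM with trace Alexa 594 label, heparin inducer 20 uM, pH 7 sodium acetate buffer, 37 C for 6 hr; endpoint ThT signal.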
Tau fluor counter: Counterscreen qHTS for Inhibitors of Tau Fibril Formation, Fluorescence Polarization. tau K18 P301L (four-repeat tau fragment) Alexa594 fluorescence, heparin fibrillization. Potency, µM (titrated, usually from 57.7 µM). 280,000 tested, 0.93% active. AID 1463, 2008; further: nearly all actives have a fitted effect of over 55% in size
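Human K18 P301L tau (15 uM unlabeled plus 0.24 uM Alexa 594-labeled, final) in 100 mM sodium acetate pH 7 was mixed with compound and 20 uM heparin and incubated 6 hr at 37 C.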
A number is an active result; 0 = inactive; ? = inconclusive; - = no result shown; [ ] = dose if it differs, or a comment. Unless noted, the call rests on the fitted dose curve; in most records, active means well fitted curve in the direction sought with a large enough effect; inconclusive means small, poorly fitted or top-dose-only effect, or another doubt; inactive means no such curve, though single readings can be large; an effect the other way counts as inactive or inconclusive.

SMILES	Tau FP inhib	FBPA coupling cs	Sfp PPTase inh	KDM4E inh	Tau fibril ThT	Tau fluor counter
CC(=O)N1CCc2cc(S(=O)(=O)NC(Cc3ccccc3)C(=O)NCc3ccccc3)ccc21 (centres undefined)	0	-	-	-	0	0
Nc1ccc(Sc2ccc([N+](=O)[O-])cc2)cc1	0	0	0	0	?	?
O=C(NC(Cc1c[nH]c2ccccc12)C(=O)Nc1ccc(F)c([N+](=O)[O-])c1)c1cccs1 (centres undefined)	0	0	0	0	?	15.8µM[quencher]
Cc1ccc2nc(/C(C#N)=C\c3ccc(Oc4ccc([N+](=O)[O-])cn4)cc3)[nH]c2c1	0	0	0	0	5µM	?
Cc1ccc([C@@H]2C3COCC=C3C(C#N)=C(N)C2(C#N)C#N)o1 (some centres undefined)	?	0	0	?	25µM	0
O=C(O)c1cccc(-n2cccc2/C=C\[N+](=O)[O-])c1	?	0	0	14µM	?	0
COC(=O)C1=C(C)N(c2cccc(OC)c2)C(=O)/C1=C\c1ccco1	0	0	0	0	?	0
C=CCc1cccc(CNc2nc3ccccc3n2CC)c1O	0	0	0	0	0	17.8µM[quencher]
Clc1ccc(CNc2nc(CN3CCOCC3)nc3scc(-c4ccccc4)c23)cc1	0	0	56.2µM	0	?	0
O=C1C=C(N2CCOCC2)c2ccccc2C1=O	-	-66.3	0	-	-	-
NS(=O)(=O)c1ccc(Sc2nc3ccccc3s2)c([N+](=O)[O-])c1	0	0	0	0	-	?
N#Cc1c(N2CCOCC2)nc(-c2ccco2)c2c1CCCC2	0	0	44.7µM	?	0	0
Cc1cccc(C(=O)NC(=S)NNC(=O)COc2ccc(Cl)cc2)c1	0	0	?	0	?	0
CCN(Cc1ccc(OC)cc1)c1ccc(-c2nc(-c3ccncc3)no2)cc1[N+](=O)[O-]	0	-	-	-	0	0
COc1ccc(CCN(C)CCc2ccc(OC)c(OC)c2)cc1OC	0	0	0	0	0	0
C=C(C)CC(C)(C)C	-	0	0	-	-	-
CCCc1nc(N)sc1C(=O)OCC	0	0	0	0	0	0
CCN(CC)c1cc(C)c2cc(NC(=O)c3cccc(F)c3)ccc2n1	0	-	-	-	?	32µM[quencher]
CNC(=S)N/N=C(\C)c1ccc2c(c1)OCO2	0	0	79.4µM	0	0	0
COc1ccc2c(c1)-c1c(sn(-c3ccc(OC)c(OC)c3)c1=S)C(C)(C)N2	0	0	0	0	?	?
COc1cccc(/C=C2\SC(=S)N(C(C(=O)O)c3ccccc3)C2=O)c1OC (centres undefined)	0	0	79.4µM	0	?	0
COC(=O)c1sc(NC(=O)c2cccc([N+](=O)[O-])c2)c(C(N)=O)c1C	0	0	?	0	0	0
COc1ccc(NC(=O)Nc2cc(-c3cn4cccnc4n3)ccc2OC)cc1	0	-	-	-	0	0
c1cc(-c2cccs2)nc(-c2cccs2)c1	?	0	0	?	?	0
Fc1ccc(C2Nc3cccc4cccc(c34)N2)cc1	-	0	?	-	-	-
SMILES	Tau FP inhib	FBPA coupling cs	Sfp PPTase inh	KDM4E inh	Tau fibril ThT	Tau fluor counter
Cc1[nH]nc2c1C(c1ccc(F)cc1)C(C#N)=C(N)O2 (centres undefined)	0	0	0	0	0	0
Cc1cc(O)cc(O)c1C(=O)OC1(C)C(=O)C=C2C=C(/C=C/CO)OC=C2C1=O (centres undefined)	?	0	0	0	?	0
COc1cc(C(=O)N2CCN(Cc3ccccn3)CC2)cc(OC)c1OC	-	0	35.5µM	-	-	-
Oc1ccc(Nc2nc(-c3ccc(Cl)cc3)nc3ccccc23)cc1	?	-	-	-	13µM	4µM[quencher]
COc1ccc(C2=Nn3c(nnc3-c3cccc(OC)c3OC)SC2)cc1OC	-	0	0	-	-	-
C=CCOC(=O)C(C(C)=O)C(NC(=O)OC)c1ccc2ccccc2c1 (centres undefined)	0[11.6 µM]	0	0	-	0[11.5 µM]	0[11.6 µM]
O=C1C(=Cc2ccc(Br)o2)C(=O)c2ccccc21	?	0	56µM	0	6.3µM	?
CN(C)c1ccc(-c2cncnc2-n2ccnc2)cc1	-	0	0	-	-	-
Cc1ccccc1N1C(=O)CC2(CCCC2)CC1=O	0	0	0	0	0	0
CCC(CNc1cc(OC)cc2cccnc12)NC1CCCCC1 (centres undefined)	0	0	45µM	0	?	0
CCCC(C)C(=O)Nc1nc(C)c(-c2csc(Nc3ccc(Cl)cc3)n2)s1 (centres undefined)	0	0	0	0	?	16µM[quencher]
CCOC(=O)C1CCN(Cc2ccc(F)cc2)CC1	0	0	0	0	0	0
CCN(CC)S(=O)(=O)c1cccc(C(=O)/C=C2/N(C)c3ccccc3C2(C)C)c1	0	0	0	?	0	0
CN(Cc1ccccc1C#N)S(=O)(=O)c1cccs1	-	0	0	-	-	-
COc1ccc(NC(=O)c2cc3nc(-c4ccc(C)c(C)c4)cc(C(F)(F)F)n3n2)cc1	0	-	-	-	?	0
O=C(NCc1ccco1)C1CCN(C(=O)N2CCOc3ccccc32)CC1	0	-	-	-	?	5.01µM[quencher]
CC1=C(C(=O)Nc2ccccc2)C2(CCCCC2)C(C#N)=C(S)N1	0	0	32µM	0	?	0
Cc1nnn(-c2nonc2N)c1C(=O)N/N=C/c1ccccc1O	0	0	0	12.6µM	0	0
COc1cc(OC)cc(-c2nnc3n2N=C(c2ccc(OC)cc2OC)CS3)c1	-	0	56µM	-	-	-
CCC(c1nnnn1C(C)(C)C)N(Cc1ccco1)Cc1cc2cccc(C)c2[nH]c1=O (centres undefined)	0	0	56µM	0	0	0
CNC(=S)N/N=C/c1ccc(-c2ccc(Cl)c([N+](=O)[O-])c2)o1	0	0	0	0	?	?
CCOC(=O)c1ccc(NC(=O)c2c(NCc3cccs3)sc3c2CCCCC3)cc1	?	-	-	-	22.4µM	0
Oc1ccc(-c2n[nH]c(=S)n2-c2ccc3c(c2)OCCO3)cc1	0	0	79µM	?	0	0
